Platelet DG rel – inhibitors of platelet dense granule secretion, primary screen, cell-based, MLPCN, human platelets; 0.22% of 300,000 active; inhibition, %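 (compounds screened at 7.5 µM in platelet-rich plasma)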; human platelet-rich plasma, SFLLRN dense granule ATP release, luminescence;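 active means mean replicate score, as percent of positive control, at or above 50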
HSP90 refold inh – HSP90 inhibitors, primary screen, cell lysate, luminescence | 0.91% of 290,000 active | inhibition, % at 5.6 µM | Rabbit reticulocyte lysate, luciferase refolding luminescence, 3 h | AID 1789, 2009 | Heat shock protein HSP 90 (rabbit reticulocyte lysate; luciferase refolding);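 active means inhibition above the screen-wide mean plus 3 SD, computed separately per campaign, cut at about 16% in these data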;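 further: 0% = DMSO wells and 100% = 60 µM geldanamycin wells; inhibitors lower the luminescence because luciferase stays unfolded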
SENP8 block-1 – human SENP8 protease inhibitors, primary screen, biochemical, fluorescence, Nedd8 protein substrate, uHTS | recombinant SENP8 | inhibition, % at 20 µM | 0.64% of 360,000 active | Sentrin-specific protease 8 (Homo sapiens), Q96LD8 | AID 602440, 2012; in the data active means inhibition mostly above about 40%, no sharp cut-off; inactive means mostly below about 27%
Target sequence (Q96LD8 whole entry, looked up): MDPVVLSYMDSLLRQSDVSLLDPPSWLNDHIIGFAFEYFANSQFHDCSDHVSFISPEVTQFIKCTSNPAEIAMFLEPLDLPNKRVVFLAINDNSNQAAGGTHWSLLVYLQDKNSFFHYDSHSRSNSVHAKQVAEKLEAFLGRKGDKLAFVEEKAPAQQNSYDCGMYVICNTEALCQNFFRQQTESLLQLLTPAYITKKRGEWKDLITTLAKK
SENP8 block-2 – SENP8 protease inhibitors, primary screen, biochemical, luminescence. Sentrin-specific protease 8 (Homo sapiens), Q96LD8. purified SENP8, Z-RLRGG-aminoluciferin cleavage. inhibition, % at 10 µM. 1.2% of 330,000 active; in the data active means inhibition above about 50%
SENP7 inh – SENP7 protease inhibitors, primary screen, biochemical, luminescence, uHTS; Sentrin-specific protease 7 (Homo sapiens), Q9BQF6; recombinant SENP7, Z-RLRGG-aminoluciferin luminescence, 40 min; inhibition, % at 5 µM; 1.5% of 330,000 active; AID 434973, 2010;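 active means inhibition above about 50% at the single test dose, limit read from the data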;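 further: plate controls were DMSO with enzyme for no effect and no enzyme buffer wells for full effect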
SENP6 inh – SENP6 protease inhibitors, primary screen, biochemical, luminescence, uHTS | 1.8% of 330,000 active | Recombinant SENP6 catalytic domain, aminoluciferin luminescence | inhibition, % at 10 µM | Sentrin-specific protease 6 (Homo sapiens), Q9GZR1;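 active means inhibition above about 50% at the single tested dose, limit read from the data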;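 further: plate controls were DMSO wells with enzyme for no effect and DMSO wells lacking enzyme for full effect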
SENP8 confirm – SENP8 protease inhibitors, retest, confirmation, biochemical, luminescence, single concentration; shares compounds with SENP7 inh; 40% of 6,200 active; inhibition, % at 12.5 µM; Recombinant SENP8, Z-RLRGG-aminoluciferin luminescence, 60 min; AID 488912, 2010;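 active means mean inhibition across replicates above about 50%, limit read from the data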
SENP6 conf – SENP6 protease inhibitors, confirmation, biochemical, luminescence, single concentration. shares compounds with SENP7 inh. recombinant SENP6, Z-RLRGG-aminoluciferin luminescence. inhibition, % at 12.5 µM. 58% of 6,200 active
SENP7 confirm – SENP7 protease inhibitors, retest, confirmation, biochemical, luminescence, single concentration; shares compounds with SENP7 inh; 69% of 6,200 active; AID 488917, 2010; recombinant SENP7, Z-RLRGG-aminoluciferin luminescence, 40 min; inhibition, % at 12.5 µM
Casp3 SENP sel – caspase-3 protease inhibitors, confirmation, selectivity assay for SENP inhibitor project, biochemical, single concentration | purified caspase-3, Z-DEVD-aminoluciferin luminescence, 60 min | 60% of 6,200 active | inhibition, % at 12.5 µM | shares compounds with SENP7 inh;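 active means mean inhibition above about 50%, limit read from the data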;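 further: plate controls were enzyme with DMSO for no effect and wells without caspase-3 for full effect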
Target sequence (P42574 28-227 limits assumed): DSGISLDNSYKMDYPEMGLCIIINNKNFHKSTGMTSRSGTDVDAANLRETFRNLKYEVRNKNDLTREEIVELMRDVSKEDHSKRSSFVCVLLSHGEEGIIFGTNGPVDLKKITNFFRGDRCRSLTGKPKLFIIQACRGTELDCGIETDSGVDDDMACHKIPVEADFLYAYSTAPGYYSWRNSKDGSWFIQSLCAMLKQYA
SENP luc ctr – luminescence interference (SENP counter-screen); shares compounds with SENP7 inh; 39% of 6,200 active; inhibition, % at 12.5 µM; AID 488919; Pre-incubated SENP8/Z-RLRGG-aminoluciferin, luciferase luminescence interference;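 active means mean inhibition above about 50% when retested at one dose, limit read from the data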;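 further: plate controls were DMSO wells with completed reaction for no effect and substrate without enzyme for full effect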
* marks the source's active call; other numbers are inactive results; / = not tested or not shown. Rows were chosen to be rich in hits. Some 2.8% of all compounds tested hit in one or more screens of this group.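 How the source made its calls, unless noted: active means mean inhibition above about 50% in the one-dose retest (limit read from the data); inactive means the rest.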

SMILES	Platelet DG rel	HSP90 refold inh	SENP8 block-1	SENP8 block-2	SENP7 inh	SENP6 inh	SENP8 confirm	SENP6 conf	SENP7 confirm	Casp3 SENP sel	SENP luc ctr
CCN(CC)C(=O)C1=C(C)N(Cc2ccc(OC)cc2)C(=O)C(CC(=O)NCCCN(C)C)C1 (stereo not given)	/	/	-21.3	/	/	/	/	/	/	/	/
O=C(Nc1ccc2c(c1)CCC2)Nc1ccc(F)cc1F	-4.8	-2.1	9.9	-19.0	70.2*	3.0	10.7	13.8	41.1	28.1	8.5
CN(C)S(=O)(=O)c1ccc(NC(=O)/C=C/c2ccccc2Cl)cc1	-20.3	-3.5	-9.7	-19.6	-1.3	-7.5	/	/	/	/	/
Nc1ccccc1C(=O)N1CCc2ccccc21	7.2	-0.7	-42.5	14.0	-15.9	55.1*	42.0	36.2	25.4	42.8	55.0*
O=C(/C=C/Nc1ccc(F)c(Cl)c1)c1ccccc1	2.0	1.2	-189.1	34.2	65.2*	71.3*	19.0	39.7	87.4*	58.4*	17.1
Cn1c(/C=C/c2ccccc2[N+](=O)[O-])nc2ccccc2c1=O	3.3	0.5	8.0	-4.3	-1.6	-9.7	/	/	/	/	/
CC(C)(C)c1cc(N2CCOCC2)n2ncc(-c3ccc(Cl)cc3)c2n1	-7.7	-0.3	-297.5	2.8	11.4	11.2	/	/	/	/	/
COc1ccc(CN2C(=O)C(CC(=O)NCCCCc3ccccc3)CC(C(=O)N3CCCCCC3)=C2C)cc1 (stereo not given)	/	/	7.4	/	/	/	/	/	/	/	/
Cc1ccc(NC(=O)Cc2ccccc2)cc1S(=O)(=O)N1CCOCC1	/	/	9.2	2.3	3.6	-4.1	/	/	/	/	/
Cc1ccc(O)c(/C=N/NC(=O)c2[nH]ncc2Br)c1	27.4	-1.6	10.8	88.6*	92.8*	76.9*	25.3	20.7	39.3	37.9	42.0
CCN(CC)C(=O)C1=C(C)N(CCCOC)C(=O)C(CC(=O)NC2CCCCC2)C1 (stereo not given)	/	/	17.3	/	/	/	/	/	/	/	/
CC(=O)Nc1ccc(NC(=O)CSc2cn(CC(=O)N3CCOCC3)c3ccccc23)cc1	-24.7	-2.4	14.5	4.7	3.1	-3.4	/	/	/	/	/
N/C(=N\OC(=O)C1CCCCC1)c1ccccn1	8.7	2.7	14.8	45.5	68.1*	67.0*	61.2*	59.5*	87.3*	89.1*	67.2*
O=C(Nc1ccc2c(c1)OCO2)Nc1ccc(F)cc1F	-6.3	-4.2	4.6	72.9*	90.1*	90.0*	76.5*	76.1*	97.8*	88.7*	85.8*
Cc1nn(Cc2ccccc2Cl)c(C)c1C(=O)NCCN1C(=O)S/C(=C\c2ccccc2)C1=O	-6.9	-2.8	6.7	-1.9	65.8*	-9.0	-10.9	-3.8	-2.3	-2.3	-7.8
Cn1ncc([N+](=O)[O-])c1C(=O)Nc1ccc2c(c1)OCCO2	/	1.9	20.4	-13.2	11.8	2.3	/	/	/	/	/
COc1ccc(-c2ccc(SC)nn2)cc1	57.3*	43.2*	-0.7	94.5*	100.0*	94.9*	98.2*	98.9*	102.1*	98.2*	79.5*
CCOc1cccc(Nc2cc3n(c(=O)n2)CCc2cc(OC)c(OC)cc2-3)c1	-9.5	2.6	-268.2	-2.3	5.4	-6.7	/	/	/	/	/
O=C(NCCc1ccccc1)c1ccc2nc(-c3ccco3)c(-c3ccco3)nc2c1	-5.5	4.3	-294.7	14.6	2.2	12.8	/	/	/	/	/

Screening results (PubChem)
